Test [1] concerns TRPC4 beta (transient receptor potential cation channel C4), mouse. The test is described as follows: activators of mouse TRPC4 channel, confirmation, cell-based, Fluo4 calcium, HEK293 TRPC4beta/mu-opioid, duplicates, 10 µM (AID 2426;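 active = fluorescence ratio normalized to control raised more than 50% in primary screen plus both repeat runs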;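 as to activation: percent rise of integrated ratio over buffer wells lacking compound which define 0%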). As to conditions: Fluo4 calcium fluorescence, at 10 µM; hits give high values.
Test [2] relates to transient receptor potential cation channel C4 beta (TRPC4), mouse. The test is described as follows: activators of mouse TRPC4 channel, confirmation, cell-based, second round, Fluo4, HEK293 TRPC4beta/mu-opioid, 1 µM (AID 2461;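 active = primary screen active and over 50% activation in each of two duplicate runs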). Particulars: Fluo4 calcium fluorescence, at 1 µM; hits give high values.
For test [3], the system named is TRPC4 (transient receptor potential cation channel C4 beta), mouse. Kind of test: positive allosteric modulators of mouse TRPC4, confirmation, cell-based, second round, Fluo-4, HEK293 TRPC4beta/mu-opioid, 1 µM (AID 2554;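 active = primary screen hit whose fluorescence ratio, in both repeats, exceeds the weak agonist control mean by 3 SD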). As to conditions: DAMGO EC20, Fluo-4 calcium flux, at 1 µM; hits give high values. (In general: A change in cytosolic calcium serves as a functional read-out for many receptors and channels.)

The test system of test [4] is TRPC4 beta (transient receptor potential cation channel C4), mouse. The test is described as follows: positive allosteric modulators of mouse TRPC4, confirmation, cell-based, Fluo-4, HEK293 TRPC4beta/mu-opioid (AID 2555;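 active = primary screen hit whose calcium fluorescence ratio, in both repeats, exceeds the weak agonist control mean by 3 SD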). As to conditions: DAMGO EC20, Fluo-4 calcium flux, at 10 µM; hits give high values.
The target in test [5] is Short transient receptor potential channel 4 (Mus musculus) (UniProt Q9QUQ5). The test is described as follows: inhibitors of mouse TRPC4 channel, confirmation, cell-based, Fluo4, HEK293 TRPC4beta/mu-opioid (AID 2636;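 active = calcium signal cut by more than 3 SD below the full-agonist control yet still positive, in both repeats and the earlier primary screen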). As to conditions: DAMGO, Fluo4 calcium flux, at 10 µM; hits give high values.
Test [6] shares this target. Kind of test: inhibitors of mouse TRPC4 channel, confirmation, cell-based, second round, Fluo4, HEK293 TRPC4beta/mu-opioid, 1 µM (AID 2637;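 active = calcium signal ratio cut to more than 3 SD under the fully stimulated control mean yet still positive, in both repeats and the primary screen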). Particulars: Fluo4 calcium flux, DAMGO, at 1 µM; hits give high values.
The target is the same in test [7]. The test is described as follows: mouse TRPC4 channel activators, dose response, cell-based, HEK293 TRPC4/mu-opioid, Fluo-4 calcium (AID 434937;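 active = primary screen activator hit with a dose response curve and TRPC4 channel activation at any tested dose; inactive = no activation, no dose response, or not a primary hit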).
Test [8] has the same target. Kind of test: TRPC4 positive allosteric modulators, dose response, cell-based, HEK293 TRPC4/mu-opioid, Fluo-4 calcium, EC20 DAMGO (AID 434941;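 active = earlier screen potentiator hit that boosts the TRPC4 ion channel at some dose, with a dose response; inactive = no potentiation, no dose response, or not a prior hit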;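 also: calcium entry triggered by an EC20 dose of DAMGO at the co-expressed mu-opioid receptor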).
Test [9] has the same target. Kind of test: mouse TRPC4 channel inhibitors, dose response, cell-based, HEK293 TRPC4/mu-opioid, Fluo-4 calcium (AID 434942;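 active = primary screen inhibitor hit that blocks the TRPC4 channel at some tested dose, yielding a dose curve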).
Test [10] has as its target Short transient receptor potential channel 6 (Mus musculus) (UniProt Q61143). Kind of test: inhibition of mouse TRPC6 channel, confirmation, selectivity assay for TRPC4 inhibitor project, cell-based, HEK293, membrane potential dye, duplicate (AID 434948;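 active = active in primary screen and both duplicates, each dropping signal beyond three positive-control SD with fluorescence still positive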). Particulars: HEK293 TRPC6, membrane potential dye fluorescence, at 10 µM, stimulated with maximal-effect acetylcholine; hits give high values.

Test [11] has the same target. Kind of test: activation of mouse TRPC6 channel, confirmation, selectivity assay for TRPC4 activator project, cell-based, HEK293, membrane potential dye, duplicate (AID 434950). As to conditions: HEK293 TRPC6, membrane potential fluorescence, at 10 µM; hits give high values.
The target is the same in test [12]. The test is described as follows: TRPC6 potentiation by TRPC4 potentiator hits, confirmation, selectivity assay for TRPC4 potentiator project, HEK293 cells, membrane potential dye, duplicate (AID 434952;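 active = compound raising the membrane signal above positive-control mean plus 3 SD in both repeats, and a primary screen hit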). As to conditions: HEK293 TRPC6, membrane potential dye fluorescence, at 10 µM, maximal acetylcholine added after compound; hits give high values.
For test [13], the target named is Short transient receptor potential channel 4 (Mus musculus) (UniProt Q9QUQ5). Kind of test: calcium flux activators in TRPC4/5HT1a cells, counter-screen for TRPC4 activator project, cell-based, second counter screen, HEK293 TRPC4/5HT1a, Fluo-4 (AID 434977;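 active = calcium signal rise above buffer-control mean plus 5 SD in both duplicates, and also a hit in the primary screen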;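 as to activation: plate controls were assay buffer for no effect and maximal serotonin response for full effect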). Particulars: Fluo-4 calcium flux, at 10 µM; hits give high values.
Test [14] can be described thus: calcium flux inhibitors in TRPC4/5HT1a cells, confirmation, counter-screen for TRPC4 inhibitor project, cell-based, second counter screen, HEK293 TRPC4/5HT1a, Fluo-4 (AID 434978;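 active = primary screen active whose calcium signal fell more than 3 SD beyond the full-serotonin control mean in both duplicate plates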;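 also: serotonin given first at submaximal then at maximal dose after compound preincubation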). Particulars: Fluo-4 calcium flux, at 10 µM, serotonin added to trigger calcium flux; hits give high values.
The test system of test [15] is TRPC4 (mouse), co-expressed with 5HT1a in HEK293. The test is described as follows: calcium flux potentiators in TRPC4/5HT1a cells, confirmation, counter-screen for TRPC4 potentiator project, cell-based, second counter screen, HEK293 TRPC4/5HT1a, Fluo-4 (AID 434979;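 active = signal rise over 3 SD above mean of control wells given weak agonist, in both repeats and first screen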). Particulars: Fluo-4 calcium flux, at 10 µM, serotonin added at its EC20 dose; hits give high values.
Test [16] is described as follows: calcium flux activation in mu-opioid HEK293 cells, confirmation, counter-screen for TRPC4 activator project, cell-based, HEK293 mu-opioid receptor line (AID 449723;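 active = hit in primary screen, with calcium signal over 5 SD above buffer well mean in both duplicates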;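 also: counter screen cells carry the mu-opioid receptor alone and lack TRPC4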). Particulars: Fluo-4 calcium fluorescence, at 10 µM; hits give high values.
A short description of test [17]: calcium flux enhancement in mu-opioid HEK293 cells, confirmation, counter-screen for TRPC4 allosteric potentiator project, cell-based, HEK293 mu-opioid receptor line (AID 449724;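 active = calcium signal rise more than 3 SD above the low-dose agonist control mean, in both duplicate plates and the primary screen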;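 also: HEK293 cells carrying mu-opioid receptor only with no TRPC4 channel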). Particulars: Fluo-4 calcium flux, at 10 µM, compound added before EC20 DAMGO stimulus; hits give high values.

For some of these results: Results with a measured potency or affinity are listed apart. The source made the active and inactive calls.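 The calls were made as follows, unless noted: active = membrane potential signal rise above negative control mean plus 3 SD in both duplicates, also active in the earlier TRPC4 screen; inactive = the rest.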

Our source for the outcome, potentiation and activation values is PubChem BioAssay.

Sequence of Short transient receptor potential channel 4 (Mus musculus) (Q9QUQ5 whole entry, looked up): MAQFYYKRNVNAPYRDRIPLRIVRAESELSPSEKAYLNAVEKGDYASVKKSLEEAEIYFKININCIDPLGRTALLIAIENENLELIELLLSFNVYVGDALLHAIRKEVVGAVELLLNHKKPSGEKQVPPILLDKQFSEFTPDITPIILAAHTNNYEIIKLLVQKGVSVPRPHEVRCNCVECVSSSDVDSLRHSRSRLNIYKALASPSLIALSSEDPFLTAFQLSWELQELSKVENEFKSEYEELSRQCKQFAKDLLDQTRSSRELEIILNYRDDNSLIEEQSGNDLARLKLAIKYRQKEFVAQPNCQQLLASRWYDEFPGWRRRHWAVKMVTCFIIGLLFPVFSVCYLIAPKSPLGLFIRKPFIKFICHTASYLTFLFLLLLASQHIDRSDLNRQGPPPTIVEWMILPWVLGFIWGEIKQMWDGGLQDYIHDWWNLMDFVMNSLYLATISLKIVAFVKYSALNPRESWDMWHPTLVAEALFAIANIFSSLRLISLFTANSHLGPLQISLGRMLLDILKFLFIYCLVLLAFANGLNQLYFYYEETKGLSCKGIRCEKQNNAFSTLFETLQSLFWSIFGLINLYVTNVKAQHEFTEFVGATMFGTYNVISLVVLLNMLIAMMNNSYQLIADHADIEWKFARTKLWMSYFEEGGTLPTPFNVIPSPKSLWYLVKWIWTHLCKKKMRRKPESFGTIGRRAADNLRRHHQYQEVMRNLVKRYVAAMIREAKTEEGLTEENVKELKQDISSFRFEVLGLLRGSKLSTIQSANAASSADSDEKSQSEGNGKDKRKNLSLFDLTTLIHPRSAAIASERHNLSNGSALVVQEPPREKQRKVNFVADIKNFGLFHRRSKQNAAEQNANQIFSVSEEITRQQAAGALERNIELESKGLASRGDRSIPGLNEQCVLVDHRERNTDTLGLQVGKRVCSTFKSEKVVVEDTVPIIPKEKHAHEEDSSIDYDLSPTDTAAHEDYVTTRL
Sequence of Short transient receptor potential channel 6 (Mus musculus) (Q61143 whole entry, looked up): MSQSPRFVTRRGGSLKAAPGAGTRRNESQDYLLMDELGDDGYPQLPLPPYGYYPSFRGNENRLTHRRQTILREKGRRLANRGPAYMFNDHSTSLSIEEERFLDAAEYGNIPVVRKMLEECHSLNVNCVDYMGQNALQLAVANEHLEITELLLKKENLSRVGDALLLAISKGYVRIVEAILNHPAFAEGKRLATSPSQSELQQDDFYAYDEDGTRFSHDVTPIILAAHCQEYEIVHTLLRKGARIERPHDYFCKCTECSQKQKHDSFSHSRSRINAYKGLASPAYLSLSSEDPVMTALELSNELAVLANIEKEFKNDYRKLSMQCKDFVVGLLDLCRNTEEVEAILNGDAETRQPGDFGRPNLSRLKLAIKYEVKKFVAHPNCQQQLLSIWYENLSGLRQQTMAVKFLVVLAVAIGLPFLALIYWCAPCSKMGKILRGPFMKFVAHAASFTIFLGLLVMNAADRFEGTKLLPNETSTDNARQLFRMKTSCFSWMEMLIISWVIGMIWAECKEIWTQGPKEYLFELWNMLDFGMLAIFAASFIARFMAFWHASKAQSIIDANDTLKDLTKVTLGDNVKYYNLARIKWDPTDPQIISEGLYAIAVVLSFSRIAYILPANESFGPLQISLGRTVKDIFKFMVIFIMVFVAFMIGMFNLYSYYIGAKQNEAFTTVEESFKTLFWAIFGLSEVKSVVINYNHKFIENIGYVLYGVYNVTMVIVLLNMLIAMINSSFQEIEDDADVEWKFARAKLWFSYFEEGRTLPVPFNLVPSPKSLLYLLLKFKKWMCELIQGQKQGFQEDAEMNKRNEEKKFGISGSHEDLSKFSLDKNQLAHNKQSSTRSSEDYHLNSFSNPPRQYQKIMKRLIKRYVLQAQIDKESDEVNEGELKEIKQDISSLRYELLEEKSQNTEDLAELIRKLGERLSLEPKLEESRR

Turning to `CSc1ccc(S(=O)(=O)NCC(=O)OCC(=O)N(C)Cc2ccccc2)cc1[N+](=O)[O-]`, the outcome in test [1], in test [2], in [3], in test [4], in test [5] and in test [6] was inactive. Further, the result in test [7], in test [8], in [9], in test [10], in test [11] and in test [12] was inactive. Also, the outcome in test [13], in test [14], in test [15], in [16] and in [17] was inactive.

Consider `O=[N+]([O-])c1ccc(CN2CCN(c3nc4ccccc4s3)CC2)cc1`, for which the result in test [1], in test [2], in test [3], in test [5], in test [6] and in [7] was inactive. In addition, the outcome in [8], in [9], in test [10], in [11], in test [12] and in test [13] was inactive. Moreover, the outcome in [14], in test [16] and in test [17] was inactive. In addition, the potentiation is 7% (active) in test [4] and 17.5% (active) in test [15].

Regarding `Cc1ccc(-n2c(N)cc(=O)nc2SCC(=O)N2CCN(c3ccccc3)CC2)cc1`, the result in test [1], in test [2], in test [3], in test [4], in test [5] and in test [6] was inactive. The result in [7], in test [8], in [9], in test [10], in test [11] and in [12] was inactive. Further, the outcome in test [13], in [14], in test [15], in test [16] and in test [17] was inactive.

In the case of `CCOC(=O)C1=C(N)OC2=C(C(=O)CC(C)(C)C2)C1c1ccc(CC)s1` (stereo unspecified), the outcome in test [1], in test [2], in test [3], in test [4], in [5] and in test [6] was inactive. The result in [7], in test [8], in test [9], in [10], in test [11] and in [12] was inactive. In addition, the outcome in test [13], in [14], in test [16] and in test [17] was inactive. The potentiation in [15] is 27.5% (active).

Turning to `CC(C(=O)c1ccc(Br)cc1)[n+]1cccc(NC(=O)c2ccccc2)c1` (stereo unspecified), the outcome in test [1], in test [2], in test [3], in test [4], in test [5] and in [6] was inactive. Besides, the outcome in test [7], in test [8], in test [9], in test [10], in test [11] and in [12] was inactive. Moreover, the outcome in test [13], in [14], in test [15], in [16] and in test [17] was inactive.

For `O=C(Nc1nc(N2C(=O)c3ccccc3C2=O)n(-c2ccccc2)n1)c1ccc(Cl)cc1`, the result in test [1], in test [2], in [3], in test [4], in [5] and in test [6] was inactive. Moreover, the result in [7], in [8], in [9], in test [10], in [11] and in [12] was inactive. The result in test [13], in test [14], in test [15], in test [16] and in [17] was inactive.

As to `N=c1c(C(=O)NCC2CCCO2)cc2c(=O)n3ccccc3nc2n1Cc1ccccc1Cl` (stereo unspecified), the result in [1], in test [2], in test [5], in test [6], in test [7] and in test [8] was inactive. The result in test [9], in [10], in test [11], in test [12], in test [13] and in test [14] was inactive. The result in test [16] and in [17] was inactive. Further, the potentiation in test [3] is 96% (active); in test [4], 102% (active); in test [15] it was 101% (active).

As to `CC(=O)c1c(O)c(C)c(O)c2c1OC1=CC(=O)C(C(C)=O)C(=O)[C@@]12C` (stereo partly specified), the activation in [1] was 246% (active); in test [13], 20.7% (active); in test [16], 43.3% (active). Further, the result in test [2], in test [3], in test [4], in test [5], in test [6] and in [7] was inactive. In addition, the outcome in test [8], in [9], in test [10], in test [11], in test [12] and in test [14] was inactive. The result in test [15] and in test [17] was inactive.
